The results in this text go back to PubChem BioAssay (Tox21).

Values without a mark were called inactive. Records with an inconclusive call do not appear. The source made the active and inactive calls. Unless noted, the call rests on the fitted dose curve; in most records, active means well fitted curve in the direction sought with a large enough effect in the repeat runs; inconclusive means weak or mixed curves; inactive means no such curve, though single readings can be large; an effect the other way counts as inactive or inconclusive.

Experiment [1] in a line: Caspase-3/7 induction in HepG2 cells by small molecules, qHTS assay (AID 1346978). Further: nearly all actives have a fitted effect of over 15% in size. The method, boiled down: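 Wild-type HepG2 cells, 2,000/well, settled 5 hr at 37 C and 5% CO2, then compound-treated for 17 hr; caspase-3/7 activity read by luminescent Caspase-Glo 3/7 after 30 min at room temperature.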
(In general: In qHTS, concentration-response curves come from the screen itself.)

Experiment [2] is described as follows: Caspase-3/7 induction in CHO-K1 cells by small molecules, qHTS cell viability counter screen (AID 1346979). Further: nearly all actives have a fitted effect of over 35% in size. In short, it runs like this:
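To flag cytotoxic compounds, treated CHO-K1 wild-type cells were given CellTiter-Fluor at 16hr and read fluorescently after 1hr at 37C; the caspase-3/7 luminescence was measured in these same wells.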

The nature of experiment [3]: Caspase-3/7 induction in CHO-K1 cells by small molecules, qHTS assay (AID 1346980). Further: nearly all actives have a fitted effect of over 15% in size. In short, it runs like this: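 Wild-type CHO-K1 cells exposed to compounds for 17hr at 37 C, 5% CO2. Caspase-3/7 activity then measured by Caspase-Glo 3/7 luminescence after 30min at room temperature.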
A short description of experiment [4]: Caspase-3/7 induction in HepG2 cells by small molecules, qHTS cell viability counter screen (AID 1346981). Further: series mostly up to about 92 µM; nearly all actives have a fitted effect of over 30% in size. The method, boiled down: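 Fluorescence read-out of live-cell protease activity (CellTiter-Fluor) after 1 hr with reagent. This was measured in the same wells as the caspase-3/7 luminescence, on HepG2 cells exposed to DMSO-dissolved compounds for 16 hr at 37 C.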

The target in experiment [5] is Nuclear receptor subfamily 1 group I member 2 (Homo sapiens) (UniProt O75469). The experiment in a line: Human pregnane X receptor (PXR) small molecule agonists, qHTS assay (AID 1346982). Further: nearly all actives have a fitted effect of over 35% in size. In short, it runs like this:
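HepG2 PXR-Luc reporter line, 5% charcoal-stripped FBS; 5 hr pre-incubation, compound (DMSO) 24 hr at 37 C/5% CO2; ONE-Glo 30 min RT; luminescence read-out.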

Experiment [6] addresses Acetylcholinesterase (Homo sapiens) (UniProt P22303). As to the kind of experiment: Acetylcholinesterase (AChE) small molecule antagonists: colormetric cell-based qHTS assay (AID 1347395; calls by dose curve; further: nearly all actives have a fitted effect of over 30% in size). The method, boiled down:
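Neuroblastoma line SH-SY5Y supplied the enzyme; cells were preincubated with compound for 30 min at 37 C and 5% CO2. Acetylthiocholine with DTNB was then added for 90 min at 37 C, and thiocholine was measured by colour.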

Experiment [7] shares this target. As to the kind of experiment: Acetylcholinesterase (AChE) small molecule antagonists: enzyme-based qHTS assay (AID 1347397; calls by dose curve; further: nearly all actives have a fitted effect of over 55% in size). The following applies: Potency: AChE enzyme activity inhibition. In short, it runs like this:
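Colorimetric DTNB read-out of thiocholine released from acetylthiocholine by recombinant human AChE (50 mU/mL as dispensed). Compounds were preincubated 30 min at RT before substrate/DTNB addition, with a 10 min RT reaction.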

Experiment [8] shares this target. The experiment in a line: Acetylcholinesterase (AChE) small molecule antagonists: fluorescence cell-based qHTS assay (AID 1347398; calls by dose curve; further: nearly all actives have a fitted effect of over 50% in size). The note with it: Potency: AChE activity. In short, it runs like this: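 SH-SY5Y, 2,000 cells/well, attached overnight; cmpd 30 min 37 C; acetylthiocholine/Thiolite Green cocktail 40 min RT; fluorescence Ex/Em 490/520 nm.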
Experiment [9] shares this target. The experiment in a line: Acetylcholinesterase (AChE) small molecule antagonists: enzyme-based qHTS assay with human liver microsomes (AID 1347399; calls by dose curve; further: nearly all actives have a fitted effect of over 60% in size). The note with it: Potency: qHTS inhibition. The method, boiled down:
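Recombinant human AChE (50 mU/mL in the enzyme mix) and human liver microsomes (0.25 mg/mL final) were preincubated with compound and NADPH (0.25 mg/mL final) for 30 min at 37 C. Acetylthiocholine/DTNB was then added; thiocholine was read colorimetrically after 10 min at room temperature.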

Experiment [10] has as its target Cytochrome P450 2D6 (Homo sapiens) (UniProt P10635). The experiment in a line: Cytochrome P450 Family 2 Subfamily D Member 6 (CYP2D6) small molecule antagonists: luciferase reporter qHTS assay (AID 1671196). Further: nearly all actives have a fitted effect of over 50% in size. Further: potency means the concentration at half of the fitted maximal effect. In short, it runs like this: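 Luminogenic proluciferin substrate, CYP2D6 enzyme; 10 min RT preincubation with compound, NADPH regeneration system added, 1 h RT. Stop/detection reagent, 20 min RT, luminescence read (RLU). Signal proportional to CYP activity.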
Background: Reporter assays use an easily measured gene product as a stand-in for the process of interest.

Experiment [11] addresses Cytochrome P450 2C19 (Homo sapiens) (UniProt P33261). The experiment in a line: Cytochrome P450 Family 2 Subfamily C Member 19 (CYP2C19) small molecule antagonists: luciferase reporter qHTS assay (AID 1671197). Further: nearly all actives have a fitted effect of over 65% in size. Further: potency means the concentration at half of the fitted maximal effect. The method, boiled down: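 Quantitative high-throughput screen of the Tox21 library using CYP2C19 with proluciferin substrate. Reaction: NADPH regeneration, 37C, 1 h, after 10 min compound preincubation at room temperature. Readout: luminescence.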

Experiment [12] addresses Cytochrome P450 2C9 (Homo sapiens) (UniProt P11712). As to the kind of experiment: Cytochrome P450 Family 2 Subfamily C Member 9 (CYP2C9) small molecule antagonists: luciferase reporter qHTS assay (AID 1671198). Further: nearly all actives have a fitted effect of over 50% in size. Further: potency means the concentration at half of the fitted maximal effect. In short, it runs like this:
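P450-Glo proluciferin substrate with CYP2C9 enzyme; 10 min RT preincubation, then NADPH regeneration 1 h at 37C; luciferin detection reagent 20 min RT, luminescence in relative luminescence units.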

Experiment [13] deals with Voltage-gated inwardly rectifying potassium channel KCNH2 (Homo sapiens) (UniProt Q12809). The experiment in a line: Human Ether-a-go-go-Related Gene (hERG) channel small molecule antagonists: fluorescence cell-based qHTS assay (AID 1671200).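 Further: hERG-expressing U2OS cells given a thallium stimulus after FluxOR II dye loading; series mostly up to about 77 µM; nearly all actives have a fitted effect of over 50% in size.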 In short, it runs like this:
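Measured: Tl+ flux via fluorescence (480/540 nm) in hERG-expressing U2OS cells after 1 h dye loading at room temperature.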
In general terms: hERG is a cardiac potassium channel; its block is linked to QT prolongation.

In experiment [14] the target is Cytochrome P450 3A4 (Homo sapiens) (UniProt P08684). As to the kind of experiment: Cytochrome P450 Family 3 Subfamily A Member 4 (CYP3A4) small molecule antagonists: luciferase reporter qHTS assay (AID 1671201). In short, it runs like this: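 Setup: enzyme-substrate mix, compound pin transfer, 10 min RT. Reaction: NADPH regeneration solution, 1 h RT. Readout: detection reagent stops turnover, luminescence measured after 20 min, expressed in relative luminescence units.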
Chain of Cytochrome P450 3A4 (Homo sapiens) (P08684 whole entry, looked up): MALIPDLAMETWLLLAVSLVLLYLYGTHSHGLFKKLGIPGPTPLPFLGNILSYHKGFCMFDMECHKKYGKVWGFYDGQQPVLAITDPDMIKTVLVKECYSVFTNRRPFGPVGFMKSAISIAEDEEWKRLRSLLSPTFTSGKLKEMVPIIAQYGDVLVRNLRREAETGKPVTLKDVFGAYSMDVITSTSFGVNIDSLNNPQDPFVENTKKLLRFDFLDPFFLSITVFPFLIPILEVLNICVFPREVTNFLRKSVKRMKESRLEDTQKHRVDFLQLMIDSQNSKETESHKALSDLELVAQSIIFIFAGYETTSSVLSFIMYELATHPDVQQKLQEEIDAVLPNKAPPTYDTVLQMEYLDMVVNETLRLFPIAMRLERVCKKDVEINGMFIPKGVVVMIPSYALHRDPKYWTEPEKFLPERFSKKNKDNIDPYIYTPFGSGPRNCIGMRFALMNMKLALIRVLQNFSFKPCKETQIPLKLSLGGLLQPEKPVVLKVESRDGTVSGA

Experiment [15] concerns the target Cytochrome P450 1A2 (Homo sapiens) (UniProt P05177). As to the kind of experiment: Cytochrome P450 Family 1 Subfamily A Member 2 (CYP1A2) small molecule antagonists: luciferase reporter qHTS assay (AID 1671199). The method, boiled down:
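Luminescence readout (relative luminescence units) after luciferin detection reagent, 20 min RT. Preceded by 1 h room-temperature CYP1A2 reaction with NADPH regeneration solution following 10 min compound preincubation with enzyme and proluciferin substrate. Furafylline positive control.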

For experiment [16], the target named is Nuclear receptor subfamily 1 group I member 2 (Rattus norvegicus) (UniProt Q9R1A7). The experiment in a line: Rat pregnane X receptor (rPXR) activation by small molecules, qHTS assay (AID 1346983). Further: nearly all actives have a fitted effect of over 20% in size. The following applies: rPXR luciferase reporter cells, One-Glo luminescence, 24 h; max activation: active compounds read high. The method, boiled down: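 Cell-based rPXR activation assay: rPXR cells, 2,000 per well, rested 5hr at 37 C, then exposed to compounds in DMSO for 24 hr at 37 C. Luciferase activity read by One-Glo luminescence after 30 min at room temperature.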

For experiment [17], the target named is Nuclear receptor subfamily 1 group I member 2 (Homo sapiens) (UniProt O75469). The experiment in a line: CYP3A4 induction through human pregnane X receptor (PXR) by small molecules, qHTS assay (AID 1346984). Further: nearly all actives have a fitted effect of over 40% in size. The method, boiled down:
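HepG2-derived DPX-2 line carrying PXR plus a CYP3A4-promoter luciferase reporter; cells plated 5 hr, compound-exposed 24 hr at 37C. CYP3A4 activity probed with 3uM (final) Luciferin-IPA for 3hr, then luciferase read after One-Glo.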

For experiment [18] the target is unchanged. As to the kind of experiment: Human pregnane X receptor (PXR) activation by small molecules, qHTS assay (AID 1346985). Further: nearly all actives have a fitted effect of over 40% in size. In short, it runs like this:
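DPX-2 cells (HepG2 co-transfected with a PXR response element and a CYP3A4-promoter luciferase construct) were seeded at 2,000 per well, rested 5 hr at 37C, then exposed to DMSO-dissolved compounds for 24 hr. Activation was read as luciferase luminescence.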
On the % scale 0 is the no-effect control and ±100 the full control effect.

Chain of Cytochrome P450 2C9 (Homo sapiens) (P11712 whole entry, looked up): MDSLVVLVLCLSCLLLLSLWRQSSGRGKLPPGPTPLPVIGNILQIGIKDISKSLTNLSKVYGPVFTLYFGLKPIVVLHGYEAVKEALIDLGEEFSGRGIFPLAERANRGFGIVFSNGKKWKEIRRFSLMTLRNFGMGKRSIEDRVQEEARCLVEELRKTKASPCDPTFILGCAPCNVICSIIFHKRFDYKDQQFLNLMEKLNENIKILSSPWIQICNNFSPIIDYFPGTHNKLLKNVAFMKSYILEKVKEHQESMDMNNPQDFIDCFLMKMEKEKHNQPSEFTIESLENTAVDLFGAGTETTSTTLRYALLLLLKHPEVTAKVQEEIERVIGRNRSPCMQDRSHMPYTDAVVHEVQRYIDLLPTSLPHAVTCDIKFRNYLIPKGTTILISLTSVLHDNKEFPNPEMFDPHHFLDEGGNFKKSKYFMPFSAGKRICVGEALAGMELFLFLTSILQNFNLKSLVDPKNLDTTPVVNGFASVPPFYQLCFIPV
Chain of Acetylcholinesterase (Homo sapiens) (P22303 whole entry, looked up): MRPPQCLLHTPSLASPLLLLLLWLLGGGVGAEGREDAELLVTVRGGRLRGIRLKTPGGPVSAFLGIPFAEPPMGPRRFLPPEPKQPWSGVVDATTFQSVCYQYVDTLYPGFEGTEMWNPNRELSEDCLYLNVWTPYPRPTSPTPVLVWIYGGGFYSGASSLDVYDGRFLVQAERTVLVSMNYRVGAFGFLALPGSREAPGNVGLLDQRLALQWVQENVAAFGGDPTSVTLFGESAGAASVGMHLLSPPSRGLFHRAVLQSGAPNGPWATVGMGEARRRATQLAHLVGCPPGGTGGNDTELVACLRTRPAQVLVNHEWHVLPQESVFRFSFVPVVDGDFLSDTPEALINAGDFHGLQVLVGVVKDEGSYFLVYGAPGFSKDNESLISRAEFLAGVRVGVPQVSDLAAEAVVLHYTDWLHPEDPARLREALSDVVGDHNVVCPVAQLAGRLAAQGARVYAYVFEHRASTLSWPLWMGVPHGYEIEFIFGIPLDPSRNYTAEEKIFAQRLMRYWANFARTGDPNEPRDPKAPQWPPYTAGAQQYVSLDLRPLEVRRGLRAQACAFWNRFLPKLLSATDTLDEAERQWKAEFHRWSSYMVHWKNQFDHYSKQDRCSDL
Chain of Nuclear receptor subfamily 1 group I member 2 (Homo sapiens) (O75469 whole entry, looked up): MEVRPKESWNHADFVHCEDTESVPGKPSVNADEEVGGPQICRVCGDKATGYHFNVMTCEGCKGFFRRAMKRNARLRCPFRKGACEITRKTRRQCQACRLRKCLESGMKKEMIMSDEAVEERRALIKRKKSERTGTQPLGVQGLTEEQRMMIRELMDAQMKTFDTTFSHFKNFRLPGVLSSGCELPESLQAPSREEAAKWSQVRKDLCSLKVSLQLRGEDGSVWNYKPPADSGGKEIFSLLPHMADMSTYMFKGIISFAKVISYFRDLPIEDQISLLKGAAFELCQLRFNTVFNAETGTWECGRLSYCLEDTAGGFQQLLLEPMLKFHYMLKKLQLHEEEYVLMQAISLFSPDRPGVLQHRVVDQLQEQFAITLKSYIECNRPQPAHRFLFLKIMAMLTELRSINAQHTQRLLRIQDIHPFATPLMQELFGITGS
Chain of Voltage-gated inwardly rectifying potassium channel KCNH2 (Homo sapiens) (Q12809 whole entry, looked up): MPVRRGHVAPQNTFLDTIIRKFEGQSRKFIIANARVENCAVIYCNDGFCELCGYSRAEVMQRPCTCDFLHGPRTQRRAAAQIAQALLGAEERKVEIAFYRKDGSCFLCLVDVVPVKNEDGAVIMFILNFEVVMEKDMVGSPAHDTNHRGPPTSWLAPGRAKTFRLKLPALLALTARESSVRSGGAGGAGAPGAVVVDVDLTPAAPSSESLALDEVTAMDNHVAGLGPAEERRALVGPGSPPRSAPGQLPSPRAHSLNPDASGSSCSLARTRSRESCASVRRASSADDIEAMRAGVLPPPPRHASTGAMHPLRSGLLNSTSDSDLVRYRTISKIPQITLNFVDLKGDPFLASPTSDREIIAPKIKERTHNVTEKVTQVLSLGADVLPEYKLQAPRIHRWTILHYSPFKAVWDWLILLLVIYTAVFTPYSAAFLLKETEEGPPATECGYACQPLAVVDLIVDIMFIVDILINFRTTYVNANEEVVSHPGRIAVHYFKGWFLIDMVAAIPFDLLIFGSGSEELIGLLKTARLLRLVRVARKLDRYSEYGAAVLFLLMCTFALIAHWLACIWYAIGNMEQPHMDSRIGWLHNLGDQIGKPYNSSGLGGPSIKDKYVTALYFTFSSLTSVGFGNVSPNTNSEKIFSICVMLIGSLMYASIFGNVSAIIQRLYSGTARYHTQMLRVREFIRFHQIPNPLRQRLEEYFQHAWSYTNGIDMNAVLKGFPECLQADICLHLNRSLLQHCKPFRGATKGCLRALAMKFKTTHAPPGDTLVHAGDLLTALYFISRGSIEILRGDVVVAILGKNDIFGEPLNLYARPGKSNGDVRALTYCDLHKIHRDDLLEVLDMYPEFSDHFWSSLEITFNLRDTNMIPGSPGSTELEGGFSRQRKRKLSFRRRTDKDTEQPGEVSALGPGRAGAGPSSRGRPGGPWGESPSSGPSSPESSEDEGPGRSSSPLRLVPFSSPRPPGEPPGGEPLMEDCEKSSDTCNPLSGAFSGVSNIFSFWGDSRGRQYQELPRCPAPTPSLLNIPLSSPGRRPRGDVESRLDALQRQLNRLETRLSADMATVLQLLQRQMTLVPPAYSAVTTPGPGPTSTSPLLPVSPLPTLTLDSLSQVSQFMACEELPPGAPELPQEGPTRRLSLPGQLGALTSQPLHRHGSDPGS
Chain of Cytochrome P450 2D6 (Homo sapiens) (P10635 whole entry, looked up): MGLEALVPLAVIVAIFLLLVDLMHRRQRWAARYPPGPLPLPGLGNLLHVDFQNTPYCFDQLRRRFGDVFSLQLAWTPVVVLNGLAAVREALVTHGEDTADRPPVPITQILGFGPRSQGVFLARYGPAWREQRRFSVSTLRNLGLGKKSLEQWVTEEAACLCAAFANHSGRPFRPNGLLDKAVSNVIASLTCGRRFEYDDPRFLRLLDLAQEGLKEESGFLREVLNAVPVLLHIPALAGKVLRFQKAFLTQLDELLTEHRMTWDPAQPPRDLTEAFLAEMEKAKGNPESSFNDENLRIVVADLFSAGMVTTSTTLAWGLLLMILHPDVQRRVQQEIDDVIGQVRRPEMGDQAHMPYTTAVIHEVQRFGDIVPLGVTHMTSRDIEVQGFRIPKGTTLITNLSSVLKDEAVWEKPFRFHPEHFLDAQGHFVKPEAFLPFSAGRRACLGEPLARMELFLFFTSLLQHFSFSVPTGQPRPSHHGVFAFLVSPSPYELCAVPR
Chain of Cytochrome P450 2C19 (Homo sapiens) (P33261 whole entry, looked up): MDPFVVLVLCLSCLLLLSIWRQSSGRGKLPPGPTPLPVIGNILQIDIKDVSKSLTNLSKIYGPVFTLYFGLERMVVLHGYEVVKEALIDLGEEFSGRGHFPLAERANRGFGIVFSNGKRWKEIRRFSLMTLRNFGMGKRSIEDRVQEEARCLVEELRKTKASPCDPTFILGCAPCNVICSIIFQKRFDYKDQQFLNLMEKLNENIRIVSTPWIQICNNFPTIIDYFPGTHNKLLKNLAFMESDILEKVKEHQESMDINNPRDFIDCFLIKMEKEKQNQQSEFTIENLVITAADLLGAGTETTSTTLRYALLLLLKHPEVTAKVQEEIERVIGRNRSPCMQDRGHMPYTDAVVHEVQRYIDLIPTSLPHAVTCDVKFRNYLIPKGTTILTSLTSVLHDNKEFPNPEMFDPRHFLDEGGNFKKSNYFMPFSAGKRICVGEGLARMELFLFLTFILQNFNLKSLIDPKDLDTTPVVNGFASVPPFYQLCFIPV
Chain of Cytochrome P450 1A2 (Homo sapiens) (P05177 whole entry, looked up): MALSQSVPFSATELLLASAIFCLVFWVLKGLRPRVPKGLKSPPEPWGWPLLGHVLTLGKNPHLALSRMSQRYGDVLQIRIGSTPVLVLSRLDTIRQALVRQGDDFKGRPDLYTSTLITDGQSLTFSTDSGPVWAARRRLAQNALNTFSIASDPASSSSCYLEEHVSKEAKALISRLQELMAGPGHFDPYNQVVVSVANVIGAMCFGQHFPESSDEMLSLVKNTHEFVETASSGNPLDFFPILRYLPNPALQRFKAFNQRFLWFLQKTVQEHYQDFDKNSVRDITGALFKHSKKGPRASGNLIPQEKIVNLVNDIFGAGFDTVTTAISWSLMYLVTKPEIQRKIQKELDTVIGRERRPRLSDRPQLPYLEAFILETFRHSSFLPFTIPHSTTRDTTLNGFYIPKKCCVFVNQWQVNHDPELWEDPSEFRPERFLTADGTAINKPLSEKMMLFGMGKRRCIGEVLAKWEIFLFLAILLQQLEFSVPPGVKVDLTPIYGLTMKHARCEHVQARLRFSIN

As to `C=CCOC(C)=O`, the Potency entry in experiment [1], in experiment [2], in experiment [3], in [4], in experiment [5] and in [6] was “inactive” in each case. The Potency entry in experiment [7], in experiment [8], in experiment [9], in experiment [10], in [13] and in [14] was “inactive” each time. Further, the figures for the Potency in experiment [11] and in experiment [12] were 70 µM (active) and 55.6 µM (active), respectively.

As to `Clc1cc(Cl)c(Cl)c(Cl)c1`, the Potency entry in experiment [1], in experiment [2], in [3], in [4], in experiment [5] and in [6] was “inactive” throughout. For the same compound, the Potency result in experiment [7], in experiment [8], in [9], in experiment [10], in experiment [11] and in [12] was “inactive” throughout. Also, the Potency entry in experiment [13] and in experiment [14] was “inactive” throughout.

On to `C[C@H]1CNCCc2ccc(Cl)cc21`, for which the Potency entry in [1], in experiment [2], in experiment [3], in experiment [4], in [5] and in [6] was “inactive” throughout. Besides, the Potency result in experiment [7], in experiment [8], in experiment [9], in [11], in experiment [12] and in experiment [15] was “inactive” throughout. In addition, the Potency result in [13] and in experiment [14] was “inactive” in each case. For the same compound, the Potency in [10] was 1.38 µM (active).

`Cn1sc(Cl)cc1=O`: the Potency result in experiment [1], in [2], in experiment [3], in experiment [4], in experiment [5] and in experiment [17] was “inactive” throughout. The Potency entry in experiment [18], in experiment [6], in [7], in [8], in experiment [9] and in experiment [10] was “inactive” throughout. Further, the Potency entry in experiment [11], in [13] and in experiment [14] was “inactive” in each case. The max activation in experiment [16] is -5.85%. The Potency in [12] is 71 µM (active).

`C=CC(C)=O`: the Potency result in [1], in [2], in [3], in [4], in experiment [5] and in experiment [6] was “inactive” throughout. Further, the Potency entry in [7], in experiment [8], in [9], in experiment [10], in experiment [12] and in experiment [13] was “inactive” each time. In [14], the Potency entry was “inactive”.

With `BrCCCCBr`, the Potency result in [1], in experiment [2], in experiment [3], in [4], in [5] and in [6] was “inactive” each time. For the same compound, the Potency result in experiment [7], in experiment [8], in [9], in experiment [10], in experiment [11] and in experiment [12] was “inactive” throughout. Also, the Potency result in [13] and in experiment [14] was “inactive” in each case.

In the case of `CC(=O)NC1CCSC1=O` (centres undefined), the Potency entry in experiment [1], in [2], in experiment [3], in [4], in [5] and in [17] was “inactive” each time. Besides, the Potency result in [18], in [6], in experiment [7], in [8], in experiment [9] and in experiment [10] was “inactive” in each case. The Potency result in [11], in experiment [15], in [13] and in [14] was “inactive” in each case. Further, the max activation in experiment [16] is 10.8%.
